Compound activity: PubChem, National Center for Advancing Translational Sciences (NCATS)
A selection: hits, their analogues and other compounds. The true share with any hit is near 11%.
ALOX15 inhib – 15-hLO (ALOX15) enzyme inhibition. P16050. purified 15hLO-1, xylenol orange hydroperoxide absorbance. Potency, µM (titrated, usually from 57.1 µM), actives largely listed as inhibitors. 1.4% of 74,000 active; note: nearly all actives have a fitted effect of over 55% in size
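Purified human 15hLO-1 (40 nM final) in 25 mM Hepes pH 7.5, 0.01% Triton X-100 was preincubated with compound 15 min at room temperature, then reacted 6 min with 50 uM arachidonic acid; hydroperoxide detected by Fe-XO, 573/405 nm absorbance ratio.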
HSD17B inh – HSD17B dehydrogenase inhibition; Q99714; recombinant HSD17B10, NADH fluorescence kinetic; Potency, µM (series often up to 57.1 µM), actives largely listed as inhibitors; 7.6% of 75,000 active; AID 893;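 note: the protocol describes HADH2 (HSD17B10) and not the HSD17B4 of the title; nearly all actives have a fitted effect of over 70% in size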
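20 nM HADH2, pH 9.0 Tris/Tween; cpd preinc 15 min RT; start w/ 1 mM NAD+ + 90 uM b-hydroxybutyryl-CoA; kinetic fluor ex360/em450 q30s x 4 min; delta last-first.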
ERK AVP block – inhibitors of vasopressin-stimulated ERK signaling pathway. Potency, µM (series often up to 57.5 µM), hits mostly inhibitors. HEK293-V1b, vasopressin-stimulated pERK AlphaScreen. AID 995. 0.99% of 72,000 active; note: nearly all actives have a fitted effect of over 55% in size
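Phosphorylated ERK1/2 detected via AlphaScreen bead proximity in lysates of V1b-expressing HEK293 cells given 25 nM vasopressin for 5 min after 30 min compound exposure (37 °C). AC50 from Hill equation; basal DMSO 0%, vasopressin 100%.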
HADH2 inh – inhibitors of human HADH2 dehydrogenase; recombinant HADH2, NADH fluorescence, beta-hydroxybutyryl-CoA; Potency, µM (titrated, usually from 57.1 µM), actives largely listed as inhibitors; 3.4% of 73,000 active; AID 886; note: nearly all actives have a fitted effect of over 60% in size
Target sequence (Q99714 whole entry, looked up, one chain of several): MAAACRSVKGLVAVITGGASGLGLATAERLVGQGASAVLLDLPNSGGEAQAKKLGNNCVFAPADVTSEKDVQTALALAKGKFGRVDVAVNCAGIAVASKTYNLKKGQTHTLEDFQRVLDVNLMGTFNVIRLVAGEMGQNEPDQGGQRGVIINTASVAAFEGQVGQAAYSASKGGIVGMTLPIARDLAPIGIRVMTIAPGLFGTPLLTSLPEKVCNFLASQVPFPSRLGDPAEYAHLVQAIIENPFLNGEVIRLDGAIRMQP
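NADH fluorescence (ex 360/em 450 nm) read every 30 s for 4 min; activity taken as last-minus-first time point difference. Enzyme 20 nM, NAD+ 1 mM, beta-hydroxybutyryl-CoA 90 uM, pH 9.0 Tris buffer.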
FLuc inh – blocks Photinus pyralis firefly luciferase activity; P08659; purified firefly luciferase, luminescence, 8 min; Potency, µM (top dose mostly 57.1 µM), hits mostly inhibitors; 2.2% of 72,000 active; AID 411; note: nearly all actives have a fitted effect of over 40% in size
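Here, luciferase activity is measured as luminescence following an 8 min room-temperature reaction at 10 uM ATP, pH 7.2. Every library sample is titrated.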
PK Bst – pyruvate kinase (B. stearothermophilus) modulation. 1.2% of 51,000 active. Potency, µM. AID 361. purified pyruvate kinase, luminescence ATP production; ribose 5-phosphate activator present at AC10; in the data active = potency below about 11 µM; inconclusive = mostly about 12 µM to 25 µM;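 the screen sought inhibitors and activators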
Hits are given with their value; ! = a repeat was not active; [ ] = another dose, or the depositor's remark. Unless noted, calls come from the whole dose curve; as a rule, active = well fitted curve in the direction sought with a large enough effect; inconclusive = small, poorly fitted or top-dose-only effect, or another doubt; inactive = no such curve, though single readings can be large; an effect the other way counts as inactive or inconclusive.

`Cc1ccc(C2(c3ccc(C)c(O)c3C)CCN(C)CC2)c(C)c1O` gave ALOX15 inhib inactive[11.4 µM], HSD17B inh inactive[11.4 µM], ERK AVP block inactive[11.5 µM], HADH2 inh inactive[11.4 µM] and FLuc inh inactive[11.4 µM].
Screening COc1ccc2c(c1)[nH]c1c(C)nccc12 returned ALOX15 inhib inactive, HSD17B inh 16µM, ERK AVP block inactive, HADH2 inh inactive and FLuc inh inactive.
O=C(O)c1ccccc1-c1c2cc(Br)c(=O)cc-2oc2[c]([Hg])c(O)c(Br)cc12 was read as ALOX15 inhib 0.25µM, HSD17B inh 0.5µM, ERK AVP block 16µM!, HADH2 inh 3.2µM and FLuc inh inactive.
Cc1ccccc1C1=NCC(=O)N(CC(=O)NCc2ccco2)c2sc3c(c21)CCCC3 was read as ALOX15 inhib 25µM, HSD17B inh inconclusive, ERK AVP block inactive, HADH2 inh inactive, FLuc inh inactive and PK Bst inactive.
Screening Cn1cnc2cc(NC(=O)c3ccc(Cl)cc3)ccc21 returned ALOX15 inhib inactive, HSD17B inh inactive, ERK AVP block inactive, HADH2 inh inactive and FLuc inh 13µM.
Screening Clc1cncc(N2CCNCC2)n1 returned ALOX15 inhib inactive, HSD17B inh 40µM, ERK AVP block inactive, HADH2 inh inactive and FLuc inh inactive.
CCCNC(=O)c1c(N)n(CC2CCCO2)c2nc3ccccc3nc12 (centres undefined) was read as ALOX15 inhib inactive, HSD17B inh 16µM, ERK AVP block inactive, HADH2 inh 32µM and FLuc inh inactive.
For N#CC(C#N)=Cc1cc(O)c(O)c(O)c1 the results were ALOX15 inhib 7.9µM, HSD17B inh 20µM, ERK AVP block inactive, HADH2 inh 4µM and FLuc inh inactive.
Screening CN(C)C(=O)Cl returned ALOX15 inhib inactive, HSD17B inh inactive, ERK AVP block inactive and HADH2 inh inactive.
Screening CC(C)C1C(=O)N2CCCC2[C@]2(O)O[C@@](NC(=O)[C@@H]3C=C4c5cccc6[nH]cc(c56)C[C@H]4N(C)C3)(C(C)C)C(=O)N12 (some centres undefined) returned ALOX15 inhib inactive, HSD17B inh 16µM and ERK AVP block inactive.
Screening C[C@]12CC[C@H](O)C[C@@H]1CC[C@H]1[C@H]2CC[C@]2(C)[C@H](C(=O)CO)CC[C@@H]12 returned ALOX15 inhib inactive, HSD17B inh inactive, ERK AVP block inactive, HADH2 inh inactive and FLuc inh inactive.
For CNc1ccccc1C(=O)O the results were ALOX15 inhib inactive, HSD17B inh 32µM and ERK AVP block inactive.
C=CCOC(C)=O was read as ALOX15 inhib inactive, HSD17B inh inactive, ERK AVP block inactive and HADH2 inh inactive.
Screening Nc1cccc2c(N)cccc12 returned ALOX15 inhib inactive, HSD17B inh 32µM, ERK AVP block inactive and HADH2 inh 32µM.
Screening S=c1[nH]c2ccccc2[nH]1 returned ALOX15 inhib inactive, HSD17B inh inactive, ERK AVP block inactive and HADH2 inh inconclusive.
`COC[C@@H]1OC(=O)c2coc3c2[C@]1(C)C1=C(C3=O)[C@H]2CCC(=O)[C@]2(C)C[C@@H]1OC(C)=O` gave HADH2 inh inconclusive and FLuc inh inactive.
Screening CCCCn1c(=O)c(C(=O)Nc2nc3ccccc3[nH]2)c(O)c2ccccc21 returned ALOX15 inhib inactive, HSD17B inh inactive, ERK AVP block inactive, HADH2 inh inactive, FLuc inh inactive and PK Bst inactive.
For CN1CCN(c2ccc(C(N)=O)cc2N)CC1 the results were ALOX15 inhib inactive, HSD17B inh 32µM, ERK AVP block inactive, HADH2 inh inactive, FLuc inh inactive and PK Bst inactive.
For O=S(=O)(O)c1cc(N=C=S)ccc1/C=C/c1ccc(N=C=S)cc1S(=O)(=O)O the results were ALOX15 inhib inactive, HSD17B inh 25µM and ERK AVP block inactive.
`CC[C@@H]1CN2CCc3cc(OC)c(OC)cc3[C@H]2C[C@@H]1C[C@@H]1NCCc2cc(OC)c(OC)cc21` gave ALOX15 inhib inactive, HSD17B inh inactive, ERK AVP block inconclusive, HADH2 inh inactive and FLuc inh inactive.
O=P(O)(O)CCP(=O)(O)O was read as ALOX15 inhib inactive[11.4 µM], HSD17B inh inactive[11.4 µM], ERK AVP block inactive[11.5 µM], HADH2 inh inactive[11.4 µM] and FLuc inh inactive[11.4 µM].
For C[C@H](c1ccccc1)N1CCN([C@@H](C)c2ccccc2)CC1 the results were ALOX15 inhib inactive[11.4 µM], HSD17B inh inactive[11.4 µM], ERK AVP block inactive[11.5 µM], HADH2 inh inactive[11.4 µM] and FLuc inh inactive[11.4 µM].
For C[N+]12CCC(CC1)C(C#N)(N1CCOCC1)C2 (centres undefined) the results were ALOX15 inhib inactive, HSD17B inh 13µM, ERK AVP block inactive, HADH2 inh inactive, FLuc inh inactive and PK Bst inactive.
Screening CCCn1nc2ccccc2c1P(=O)(N1CCOCC1)N1CCOCC1 returned ALOX15 inhib inactive, HSD17B inh inactive, ERK AVP block inactive, HADH2 inh inactive, FLuc inh inactive and PK Bst inactive.
For N#CSCSC#N the results were ALOX15 inhib inactive, HSD17B inh inconclusive, ERK AVP block 16µM and HADH2 inh inconclusive.
Cc1ccc(NC(=[OH+])c2cc3ccccc3cc2O)c(C)c1.Cc1ccc(NC(=[OH+])c2cc3ccccc3cc2O)c(C)c1.[Ni] was read as ALOX15 inhib 4µM, HSD17B inh inconclusive, ERK AVP block inactive[11.5 µM], HADH2 inh inactive[11.4 µM] and FLuc inh inactive[11.4 µM].
For O=S(=O)(O)/C(=C\c1ccccc1)c1ccccc1 (tested in a mixture with another compound) the results were ALOX15 inhib inactive[11.4 µM], HSD17B inh inactive[11.4 µM], ERK AVP block inactive[11.5 µM], HADH2 inh inactive[11.4 µM] and FLuc inh inactive[11.4 µM].
`CC(=O)[C@@H]1CC[C@@H]2[C@H]3CC[C@H]4C[C@@H](O)CC[C@]4(C)[C@@H]3C(=O)C[C@]21C` gave HADH2 inh inactive and FLuc inh inactive.
`COCC(C)OC(=O)c1c(N)n(Cc2ccco2)c2nc3ccccc3nc12` (centres undefined) gave FLuc inh inactive and PK Bst inactive.
CCOC(=O)Cc1c(C)c2c(C)[nH]nc2oc1=O was read as ALOX15 inhib inactive, HSD17B inh 20µM, ERK AVP block inactive, HADH2 inh inactive, FLuc inh inactive and PK Bst inactive.
Screening CCCN(CCC)CCc1c[nH]c2ccc(C(N)=O)cc12 returned ALOX15 inhib inactive, HSD17B inh 10µM, ERK AVP block inactive, HADH2 inh inactive and FLuc inh inactive.
